Values joined by “and” are separate entries in the source; they are usually repeats but may differ in a detail not shown here. Identical values can stand only once. Active and inactive are the calls of the source.
Legend:
[1] = anti-His antibody binders, primary screen, artefact control for SMM control protein annotation, biochemical, small-molecule microarray, 635 nm fluorescence (AID 1128); details: anti-His Alexa647 antibody binding, higher = more signal;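 further: score merges feature fluorescence with signal-to-noise for each printed compound spot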
[2] = tested on: Human papillomavirus type 1a E7 protein (residues 1-88); test: HPV1a E7 small-molecule binders, primary screen, biochemical, small-molecule microarray, residues 1-88, 635 nm (AID 1129); details: small-molecule microarray binding, fluorescence 635 nm; higher = more signal
[3] = target: Focal adhesion kinase 1 (Homo sapiens) (UniProt Q05397); test: small-molecule microarray binders of FAK, primary screen, biochemical, 635/667 nm fluorescence, BSA, DTT (AID 1130); details: PTK2 binding, 635 nm fluorescence, higher = more signal;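 further: composite of spot emission at 667 nm and signal to noise over triplicate slides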
Focal adhesion kinase 1 (Homo sapiens), sequence (Q05397 whole entry, looked up): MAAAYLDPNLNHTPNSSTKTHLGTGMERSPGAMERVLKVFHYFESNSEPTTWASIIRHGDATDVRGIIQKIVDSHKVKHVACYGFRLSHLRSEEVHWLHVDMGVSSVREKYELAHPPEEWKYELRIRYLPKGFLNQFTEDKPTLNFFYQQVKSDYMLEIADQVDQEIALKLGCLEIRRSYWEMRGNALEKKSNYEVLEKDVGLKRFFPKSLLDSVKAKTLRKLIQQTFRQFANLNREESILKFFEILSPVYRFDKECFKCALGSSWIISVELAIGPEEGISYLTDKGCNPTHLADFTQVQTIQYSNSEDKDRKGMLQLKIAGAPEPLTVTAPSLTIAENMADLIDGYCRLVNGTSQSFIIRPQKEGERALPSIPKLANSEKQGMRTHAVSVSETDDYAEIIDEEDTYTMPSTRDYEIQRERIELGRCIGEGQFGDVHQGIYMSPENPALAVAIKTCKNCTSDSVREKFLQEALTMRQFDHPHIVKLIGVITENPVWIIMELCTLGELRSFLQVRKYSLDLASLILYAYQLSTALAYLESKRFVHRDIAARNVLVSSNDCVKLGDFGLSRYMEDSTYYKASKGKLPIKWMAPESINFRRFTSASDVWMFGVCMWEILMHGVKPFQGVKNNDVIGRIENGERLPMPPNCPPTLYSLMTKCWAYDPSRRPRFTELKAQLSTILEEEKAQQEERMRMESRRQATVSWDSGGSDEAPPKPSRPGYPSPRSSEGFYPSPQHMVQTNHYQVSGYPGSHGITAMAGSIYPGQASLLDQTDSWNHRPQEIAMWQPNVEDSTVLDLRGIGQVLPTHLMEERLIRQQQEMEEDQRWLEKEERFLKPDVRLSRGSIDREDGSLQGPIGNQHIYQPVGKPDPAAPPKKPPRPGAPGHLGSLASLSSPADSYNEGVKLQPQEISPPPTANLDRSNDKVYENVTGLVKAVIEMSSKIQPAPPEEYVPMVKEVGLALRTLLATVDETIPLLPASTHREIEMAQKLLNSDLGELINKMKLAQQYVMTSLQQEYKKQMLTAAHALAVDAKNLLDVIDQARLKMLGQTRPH

[4] = tested on: Fibrinogen (Alexa647-labelled); test: fibrinogen binders on compound microarrays, profiling panel, artefact control for SMM control-protein annotation, biochemical, small-molecule microarray, 635/667 nm fluorescence (AID 1131); details: fibrinogen-A647 binding fluorescence, higher = more signal;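 further: z-score merges 667 nm fluorescence with per-spot signal-to-noise over triplicate slides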
[5] = target: Follistatin (Homo sapiens) (UniProt P19883); test: follistatin binders on small-molecule microarrays, primary screen, biochemical, small-molecule microarray, 635/667 nm fluorescence (AID 1132); details: FST binding, 635 nm fluorescence, higher = more signal
Follistatin (Homo sapiens), sequence (P19883 whole entry, looked up): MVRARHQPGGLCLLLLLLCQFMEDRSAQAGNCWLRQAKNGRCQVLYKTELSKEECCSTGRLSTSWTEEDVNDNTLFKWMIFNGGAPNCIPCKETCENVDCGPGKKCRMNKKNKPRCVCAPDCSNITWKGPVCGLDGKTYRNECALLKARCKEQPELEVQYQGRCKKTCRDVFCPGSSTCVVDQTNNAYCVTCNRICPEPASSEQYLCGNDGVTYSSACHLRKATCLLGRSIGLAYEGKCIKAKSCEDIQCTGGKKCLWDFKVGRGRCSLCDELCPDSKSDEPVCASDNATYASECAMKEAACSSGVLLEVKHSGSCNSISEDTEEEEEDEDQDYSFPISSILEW

[6] = target: Fibroblast growth factor 2 (Homo sapiens) (UniProt P09038); test: FGF2 binders on small-molecule microarrays, primary screen, biochemical, small-molecule microarray, 635/667 nm fluorescence (AID 1133); details: small-molecule microarray binding, FGF2, fluorescence 635/667; higher = more signal
Fibroblast growth factor 2 (Homo sapiens), sequence (P09038 whole entry, looked up): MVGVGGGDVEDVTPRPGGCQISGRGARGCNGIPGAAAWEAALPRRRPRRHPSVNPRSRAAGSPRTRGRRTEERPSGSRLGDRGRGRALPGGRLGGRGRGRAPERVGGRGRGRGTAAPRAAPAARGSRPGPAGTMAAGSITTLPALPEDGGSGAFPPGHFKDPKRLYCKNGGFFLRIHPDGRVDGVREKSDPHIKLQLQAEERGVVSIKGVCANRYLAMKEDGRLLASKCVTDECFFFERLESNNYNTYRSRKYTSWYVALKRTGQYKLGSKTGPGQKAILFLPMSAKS

[7] = mitochondrial membrane potential change in A549 cells, profiling panel, cell-based, JC-1 fluorescence, basal, 24 h, 100 nL (AID 1138); details: higher = more signal;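 further: A549 lung adenocarcinoma cells under basal conditions with no added stimulus; test concentration not given here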
Lefty1 = Lefty1 binders on small-molecule microarrays, primary screen, biochemical, small-molecule microarray, 635/667 nm fluorescence (AID 1139); details: small-molecule microarray binding, fluorescence 635/667; higher = more signal
[8] = tested on: wheat germ agglutinin (Triticum aestivum), Alexa647-labelled; test: wheat germ agglutinin binders on compound microarrays, profiling panel, artefact control for SMM control-protein annotation, biochemical, small-molecule microarray, 635/667 nm fluorescence (AID 1140); details: WGA-A647 binding, 635 nm fluorescence, higher = more signal;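 further: score merges 667 nm feature emission with signal to noise over triplicate slides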
[9] = target: Luciferin 4-monooxygenase (Photinus pyralis) (UniProt P08659); test: firefly luciferase enzyme inhibitors, primary screen, biochemical, luminescence, purified enzyme, 2006 set (AID 1141); details: SteadyGlo luminescence, 30 min, higher = more signal, called active from +8 up or from −8 down;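 further: cell-free assay with purified firefly luciferase at 100 ng per well in PBS; test concentration not given here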
Luciferin 4-monooxygenase (Photinus pyralis), sequence (P08659 whole entry, looked up): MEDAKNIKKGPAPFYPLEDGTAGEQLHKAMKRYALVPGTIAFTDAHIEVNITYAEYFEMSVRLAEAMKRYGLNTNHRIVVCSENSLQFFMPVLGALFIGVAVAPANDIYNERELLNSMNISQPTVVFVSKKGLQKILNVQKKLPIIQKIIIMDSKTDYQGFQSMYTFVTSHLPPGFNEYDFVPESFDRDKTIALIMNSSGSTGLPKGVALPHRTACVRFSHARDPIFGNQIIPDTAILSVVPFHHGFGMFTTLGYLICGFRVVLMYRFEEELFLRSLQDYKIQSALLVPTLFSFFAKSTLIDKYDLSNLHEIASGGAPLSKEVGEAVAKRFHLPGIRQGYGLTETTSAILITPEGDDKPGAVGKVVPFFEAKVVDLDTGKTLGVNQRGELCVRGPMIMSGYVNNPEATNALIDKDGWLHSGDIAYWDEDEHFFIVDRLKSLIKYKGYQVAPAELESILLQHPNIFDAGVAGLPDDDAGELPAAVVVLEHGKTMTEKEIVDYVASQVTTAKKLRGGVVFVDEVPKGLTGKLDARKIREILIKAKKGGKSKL

COC(=O)c1c2oc(c1C(=O)OC)C(=O)N[C@@H](Cc1ccccc1)Cn1cc(nn1)C1(CCCCC1)NC(=O)N[C@H](CO)CC2
composite z-score [1]: 2.15 and -0.277
composite z-score [2]: 1.09 and 0.558
composite z-score [3]: 0.105 and 0.0367
composite z-score [4]: 1.01 and 0.223
composite z-score [5]: 1.38 and 0.484
composite z-score [6]: 1.41 and 0.184
z-score [7]: 1.53 and 3.28
composite z-score (Lefty1): 0.956 and 0.506
composite z-score [8]: 0.462 and -0.0588
z-score [9]: -1.19 (inactive) and -0.739 (inactive)

CO[C@@H]1COC(=O)[C@H](Cc2ccccc2)NC(=O)CC=C[C@@H](C)[C@H](OC)COC(=O)[C@@H](C)NC(=O)CC=C[C@H]1C
composite z-score [1]: 0.106 and 0.0473
composite z-score [2]: -0.184 and -0.37
composite z-score [3]: -0.129 and 0.183
composite z-score [4]: -0.116 and -0.231
composite z-score [5]: 1.32 and 1.18
composite z-score [6]: 1.58 and 1.35
z-score [7]: 1.24 and 0.944
composite z-score (Lefty1): 1.54 and 1.35
composite z-score [8]: -0.714 and -0.807
z-score [9]: -0.554 (inactive) and -1.49 (inactive)

CO[C@@H]1COC(=O)CC=C[C@H](C)[C@@H](NS(=O)(=O)c2ccc(C)cc2)COC(=O)CC=C[C@@H]1C
composite z-score [1]: 0.395 and -0.145
composite z-score [2]: 0.214 and -0.651
composite z-score [3]: -0.0379 and -0.578
composite z-score [4]: 0.0363 and -2.26
composite z-score [5]: 0.407 and 1.42
composite z-score [6]: 1.16 and 1.17
z-score [7]: 1.66 and -1.16
composite z-score (Lefty1): 1.32 and 0.9
composite z-score [8]: 0.216 and -0.0758
z-score [9]: -0.439 (inactive) and 1.32 (inactive)

C[C@@H]1CC[C@H]2C(=O)N3[C@@H](CC[C@@H](C)[C@@H]3c3ccc(-c4ccco4)cc3)C(=O)N2[C@H]1c1ccc(-c2ccco2)cc1
composite z-score [1]: 2.61 and 1.86
composite z-score [2]: 1.22 and 0.674
composite z-score [3]: 1.68 and -0.333
composite z-score [4]: 1.01 and 0.912
composite z-score [5]: 1.35 and 1.45
composite z-score [6]: 0.882 and 1.36
z-score [7]: -0.764 and -0.575
composite z-score (Lefty1): 1.24 and 1.32
composite z-score [8]: 1.22 and 1.11
z-score [9]: -2.93 (inactive) and -6.15 (inactive)

COC(=O)C1=C(C)N(Cc2ccccc2)[C@]23O[C@](C(=O)OC)(C(=O)N2[C@@H]1c1ccccc1)[C@H]1C(=O)N(C)C(=O)[C@H]13
composite z-score [1]: 0.561 and 1.01
composite z-score [2]: 1.12 and 0.878
composite z-score [3]: -0.178 and -0.0654
composite z-score [4]: 0.938 and 0.0407
composite z-score [5]: 0.368 and 0.409
composite z-score [6]: 0.219 and 0.4
z-score [7]: -0.993 and 1.4
composite z-score (Lefty1): 0.817 and 1.17
composite z-score [8]: 0.638 and 0.366
z-score [9]: -0.576 (inactive) and -1.35 (inactive)

CCCCN1CC=CC23O[C@@H]4C=CCCOC(=O)C4[C@H]2C(=O)N(C(C)CO)[C@@H]3C1=O (stereo not given in full)
composite z-score [1]: 2.27 and -0.329
composite z-score [2]: -0.461 and -0.54
composite z-score [3]: -0.293 and -0.0655
composite z-score [4]: -1.04 and -0.749
composite z-score [5]: -0.546 and 0.101
composite z-score [6]: -0.579 and -0.63
z-score [7]: -0.224 and -0.725
composite z-score (Lefty1): -0.222 and 0.172
composite z-score [8]: -0.558 and -0.281
z-score [9]: -0.0385 (inactive) and -0.213 (inactive)

C=CCN(Cc1ccccc1)C(=O)C1N(c2ccc(CCO)cc2)C(=O)C2C(C(=O)O)C3C=CC21O3 (stereo not given)
composite z-score [1]: -1.33 and -0.796
composite z-score [2]: -1.49 and -1.7
composite z-score [3]: 0.0389 and -0.704
composite z-score [4]: -0.944 and -1.58
composite z-score [5]: -2 and -2.08
composite z-score [6]: -2.32 and -2.92
z-score [7]: -0.571 and -0.775
composite z-score (Lefty1): -2.53 and -1.55
composite z-score [8]: -0.0866 and 1.16
z-score [9]: -0.927 (inactive) and -0.283 (inactive)

C=C[C@@H](OC)[C@H](O)c1ccc(OC)c(O)c1
composite z-score [1]: 0.0608 and -0.368
composite z-score [2]: -0.285 and -1.14
composite z-score [3]: -0.294 and -1.03
composite z-score [4]: -0.267 and -0.492
composite z-score [5]: 1.03 and 0.477
composite z-score [6]: 0.731 and 0.0203
z-score [7]: -0.366 and 0.877
composite z-score (Lefty1): 0.85 and -0.493
composite z-score [8]: -0.368 and 0.0786
z-score [9]: 0.318 (inactive) and -0.905 (inactive)

C=CCN(CCCCC)C(=O)C(c1cccs1)N(CCOCCO)C(=O)/C=C\C(=O)O (stereo not given)
composite z-score [1]: -0.635 and -0.348
composite z-score [2]: -1.05 and -0.826
composite z-score [3]: -0.759 and 0.926
composite z-score [4]: -1.57 and -1.63
composite z-score [5]: -2.22 and -1.47
composite z-score [6]: -1.77 and -1.79
z-score [7]: 1.34 and 0.685
composite z-score (Lefty1): -0.99 and -1.37
composite z-score [8]: -0.539 and 0.579
z-score [9]: -4.23 (inactive) and -3.13 (inactive)

CON(C)C(=O)c1nnc2c3ccccc3n(S(=O)(=O)c3ccc(C)cc3)c2n1
composite z-score [1]: 0.397 and 0.647
composite z-score [2]: 0.836 and 1.11
composite z-score [3]: 0.323 and 0.0633
composite z-score [4]: 0.88 and 0.578
composite z-score [5]: 0.229 and 0.552
composite z-score [6]: 0.43 and 1.31
z-score [7]: 0.551 and 0.105
composite z-score (Lefty1): 0.273 and 0.757
composite z-score [8]: 0.184 and 0.328
z-score [9]: -0.251 (inactive) and -0.0743 (inactive)

C=CCN(CCCC)C(=O)C(c1cccs1)N(CCOCCO)C(=O)/C=C\C(=O)O (stereo not given)
composite z-score [1]: -0.542 and 1.17
composite z-score [2]: -1.01 and 0.222
composite z-score [3]: -0.552 and 0.468
composite z-score [4]: -2.44 and -1.32
composite z-score [5]: -1.31 and -0.249
composite z-score [6]: -1.01 and -0.379
z-score [7]: 0.0562 and 0.567
composite z-score (Lefty1): -0.727 and -0.409
composite z-score [8]: -0.667 and -0.193
z-score [9]: -0.417 (inactive) and -0.714 (inactive)

O=C1[C@H]2[C@H]3[C@H](O)[C@H](O)CC(=NOCc4ccccc4)[C@H]3CC[C@H]2C(=O)N1Cc1ccccc1
composite z-score [1]: 0.17
composite z-score [2]: -0.137
composite z-score [3]: -0.0933
composite z-score [4]: -0.908
composite z-score [5]: 0.659
composite z-score [6]: 0.327
z-score [7]: -0.901
composite z-score (Lefty1): 0.374
composite z-score [8]: 0.0116
z-score [9]: 0.983 (inactive)

C[N+](C)(C)CCCCCCNC(=O)[C@@H]1C[C@@H]2C(=O)N[C@@H](CCCC[N+](C)(C)C)C(=O)N2[C@@H]1c1ccc(O)cc1
composite z-score [1]: 0.582 and 1.21
composite z-score [2]: -0.694 and 0.212
composite z-score [3]: -0.169 and -0.133
composite z-score [4]: -1.44 and -0.95
composite z-score [5]: 1.39 and 1.34
composite z-score [6]: 1.47 and 1.44
z-score [7]: -0.0687 and -0.662
composite z-score (Lefty1): 0.914 and 1.04
composite z-score [8]: -0.187 and -0.088
z-score [9]: 0.547 (inactive) and 0.58 (inactive)

C[C@@H]1CC[C@H]2C(=O)O[C@H](CN=[N+]=[N-])CN2[C@H]1c1ccc(Br)cc1
composite z-score [1]: 0.755 and 0.806
composite z-score [2]: -0.841 and -0.245
composite z-score [3]: 0.073 and 0.0778
composite z-score [4]: 0.142 and 0.149
composite z-score [5]: 0.506 and -0.488
composite z-score [6]: 0.0443 and -0.132
z-score [7]: 0.703 and 0.206
composite z-score (Lefty1): 0.212 and 0.0831
composite z-score [8]: -0.276 and -0.0024
z-score [9]: 0.788 (inactive) and -1.42 (inactive)

CO[C@@H]1C=CCC(=O)N2CCC[C@H]2C(=O)OC[C@H](C)C(=O)OC[C@H]1C
composite z-score [1]: 0.761
composite z-score [2]: -0.624
composite z-score [3]: 0.0548
composite z-score [4]: -1.04
composite z-score [5]: 1.23
composite z-score [6]: 0.109
z-score [7]: 1.54
composite z-score (Lefty1): 0.864
composite z-score [8]: 0.508
z-score [9]: -1.87 (inactive)

Cc1cc2c(nc1C)CCCN2CC(O)CN1CCCc2nc(-c3ccc(Br)cc3)ccc21 (stereo not given)
composite z-score [1]: 1.48 and 2.06
composite z-score [2]: 1.15 and 1.16
composite z-score [3]: 1.08 and 1.26
composite z-score [4]: 0.887 and 0.695
composite z-score [5]: 1.27 and 1.29
composite z-score [6]: 0.953 and 0.871
z-score [7]: -0.118 and 1.8
composite z-score (Lefty1): 1.34 and 0.844
composite z-score [8]: 1.15 and 1.36
z-score [9]: -0.104 (inactive) and -0.176 (inactive)

Reference: PubChem BioAssay
